PAX8 reporter – PAX8 transcriptional activity inhibition; RMG-I TPO-luciferase reporter, SteadyGlo, 24 h; inhibition, % at 12.6 µM; 360,000 compounds, 1.2% hits; AID 652154;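 active means mean replicate inhibition at least 60% with every replicate also reaching 60%; inconclusive means only one of the two criteria is met; inactive means mean below 60% and not all replicates reaching 60%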;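 further: luciferase light reporting Pax8 driven TPO promoter activity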
Env fusion inh – HIV envelope-mediated fusion inhibition | HeLa-JRFL Env/CEM21 cell fusion, luciferase | inhibition, % at 12.3 µM | 360,000 compounds, 1.1% hits | AID 651610;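 active means mean replicate inhibition score of at least 50 and every replicate individually at or above 50; inconclusive means only one of the two criteria met; inactive means mean below 50 and not all replicates reaching 50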
F508del corr – CFTR F508del correction in bronchial cells | activity (quench increase), % at 7.58 µM | 350,000 compounds, 0.36% hits | CFBE cells, YFP halide quenching; stimulated with forskolin plus potentiator P3; % fluorescence drop versus neutral controls | AID 720511;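 active means mean added fluorescence quench of at least 8% versus neutral control, with both replicates also reaching 8%; inconclusive means only one of the mean or replicate conditions met; inactive means mean below 8% and not both replicates reaching 8%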;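 further: cells transiently co-express mutant CFTR-F508del with the halide-sensitive YFP; corrector assay measuring rescue of mutant channel to the surface after 24 h compound exposure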
EWS-Fli block – blocks EWS/Fli oncoprotein-driven transcription | inhibition, % at 12.6 µM | A673 NR0B1-luciferase reporter, viability-normalised | 350,000 compounds, 0.67% hits;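 active means mean inhibition of at least 50% after viability correction, with every replicate also passing that limit; inconclusive means mean reaches 50% but only one of two replicates passes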;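 further: firefly luciferase signal divided by Alamar Blue viability fluorescence both relative to DMSO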
GAA850 FXN act – frataxin GAA850 promoter activation; 360,000 compounds, 0.56% hits; AID 540364; activation, % at 6 µM; HEK293 lucGAA850 FXN promoter luciferase reporter, 24 h; percent of 10 µM SAHA response;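 active means activation above the average of all compounds screened plus 3 SD, cutoff fixed separately per campaign, cut at about 7.5% in these data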
GAA30 counter – counter-screen for GAA850 frataxin promoter activators: GAA30 promoter activation; HEK293 lucGAA30 FXN promoter luciferase, 24 h; DMSO = 0%, 5 µM ipriflavone = 100%; AID 588350; 1,900 compounds, 66% hits; shares compounds with GAA850 FXN act; activation, % at 6 µM;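 active means mean activation above the mean of solvent-only control wells plus 3 SD, cut at about 22% in these data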;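 further: counterscreen of GAA850 promoter hits where activity marks nonselective or luminescence artifacts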
FXN GAA850 conf – confirmation of GAA850 frataxin (FXN) promoter activators. shares compounds with GAA850 FXN act. HEK293 lucGAA850 FXN promoter luciferase reporter, 24 h; 100% = activation by SAHA. activation, % at 6 µM. 1,900 compounds, 86% hits. AID 588351;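 active means mean activation above a set limit taken from the primary screen, cut at about 8% in these data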
Numbers stand for hits; - = inactive; ? = inconclusive; . = no result given; ! = a repeat was not active. Most compounds without a hit are left out; they make up all but 2.5% or so of the library.

SMILES | PAX8 reporter | Env fusion inh | F508del corr | EWS-Fli block | GAA850 FXN act | GAA30 counter | FXN GAA850 conf
CN(Cc1ccccc1)c1nc(N)c([N+](=O)[O-])c(Nc2cccc(F)c2)n1 | . | - | . | . | 9.6 | 27.2 | 16.6
c1ccc2c(c1)C1=NCCN1c1ccccc1-2 | - | - | 11 | - | 33 | - | 150
Cc1cc(Nc2cc(C(F)(F)F)cc(C(F)(F)F)c2)cc(=O)n1-c1cc(C(F)(F)F)cc(C(F)(F)F)c1 | - | - | - | - | . | . | .
O=C(N/N=C/c1ccc(O)c([N+](=O)[O-])c1)C1CC1(c1ccccc1)c1ccccc1 (centres undefined) | - | - | - | - | 10.0 | 32.4 | 18.9
Cc1cc(C)n2cc(CSc3nc4ccccc4s3)nc2n1 | . | . | . | . | 7.7 | 98.5 | 29.7
Cc1noc(C)c1NC(=O)N(C)C[C@H]1Oc2ccc(NS(=O)(=O)c3c(C)noc3C)cc2CC(=O)N([C@@H](C)CO)C[C@@H]1C | - | - | - | - | . | . | .
C[C@H]1CN([C@@H](C)CO)S(=O)(=O)c2ccc(-c3ccc(C#N)cc3)cc2O[C@H]1CN(C)Cc1cccc(F)c1 | - | - | - | - | . | . | .
COc1ccc2c3c([nH]c2c1)[C@H](CO)N(C(=O)C1CCC1)CC31CN(C)C1 | - | . | - | - | . | . | .
Cc1cc(C)c(C(CC(=O)c2cccs2)C(C#N)C#N)c(C)c1 (centres undefined) | - | - | . | - | 9.0 | 100.0 | 61.0
COC(=O)/C(=C1/Oc2cc(C)oc(=O)c2S1)C(F)(F)F | . | . | - | 54.4 | 13.4 | - | 24.4
O=C(C[C@H]1C=C[C@@H](NC(=O)CN2CCOCC2)[C@@H](CO)O1)NCCc1ccccc1 | - | - | - | - | . | . | .
COc1ccc(NC(=O)N(C)C[C@@H]2Oc3ccc(NC(=O)NC4CCCCC4)cc3CC(=O)N([C@@H](C)CO)C[C@H]2C)cc1 | - | - | - | - | . | . | .
Cc1nc(C(=O)Nc2ccccc2)sc1C1(C)CC(c2cccnc2)=NO1 (centres undefined) | - | - | - | - | - | . | .
C[C@H](CO)N1C[C@H](C)[C@@H](CN(C)S(=O)(=O)c2ccc(F)cc2)Oc2cc(C#Cc3ccc(F)cc3)ccc2S1(=O)=O | . | - | - | - | . | . | .
C[C@@H]1CN([C@@H](C)CO)C(=O)Cc2cc(NC(=O)NC3CCCCC3)ccc2O[C@H]1CN(C)S(=O)(=O)c1ccc(F)cc1 | - | . | - | - | . | . | .
COC(=O)/C(=C\Nc1ccc(OC)cc1)NC(=O)c1ccc(Cl)cc1Cl | . | . | . | . | - | . | .
COc1ccccc1Oc1ccc(N/C=C/C(=O)c2ccco2)cc1 | - | - | - | - | 12 | 83 | 34
CC(=O)O[C@H]1CC[C@@]2(C)C(=CC[C@H]3[C@@H]4CC[C@H](C5(C)OCCO5)[C@@]4(C)CC[C@@H]32)C1 | . | . | . | . | - | . | .
OC[C@H]1[C@@H](c2ccc(C#Cc3ccccc3)cc2)[C@@H]2CN(CC3CCOCC3)CCCCN12 | - | . | - | - | . | . | .
COc1ccccc1C(=O)N=c1sc2c(C)ccc(OC)c2n1C | - | - | - | - | 9.5 | 81.8 | 32.4
COc1ccccc1CN(Cc1cc2c(C)ccc(C)c2[nH]c1=O)Cc1nnnn1Cc1ccco1 | . | . | . | . | 8.8 | - | 10.5
Fc1cccc(CSc2ccc(-c3ccco3)nn2)c1 | - | - | . | . | - | . | .
COc1ccc(-n2c(SCC(=O)O)nc3sc4c(c3c2=O)CCCC4)cc1 | - | - | - | - | 8.3 | 22 | 15
Cc1cccc(Nc2n[nH]c(C)c2[N+](=O)[O-])c1 | . | . | . | . | 8.7 | 92.2 | 36.9
Clc1ccccc1OCCn1cnc2ccccc21 | . | - | . | . | 9.2 | 41 | 24
SMILES | PAX8 reporter | Env fusion inh | F508del corr | EWS-Fli block | GAA850 FXN act | GAA30 counter | FXN GAA850 conf
CC(Nc1cc(N2CCOCC2)ccc1[N+](=O)[O-])c1ccccc1 (centres undefined) | - | - | . | . | 8.8 | 33.8 | 15.2
Nc1nc2ccccc2cc1-c1cccs1 | - | - | - | - | 7.8 | 90 | 34
C[C@@H]1CN([C@@H](C)CO)C(=O)c2cc(NS(C)(=O)=O)ccc2O[C@H]1CN(C)S(=O)(=O)c1ccc(Cl)cc1 | . | - | - | - | . | . | .
CC(CCc1ccccc1)NC(=O)c1ccccc1 (centres undefined) | . | . | . | . | - | . | .
COCC(=O)N1CC2(C1)[C@H](c1ccc(-c3ccccc3)cc1)[C@@H](CO)N2C(=O)COC | . | . | - | - | . | . | .
CN(C(=S)NC1CCCCC1)C1(c2ccccc2Cl)CCCCC1=O (centres undefined) | - | 92.7 | . | . | 8.8 | - | 9.2
O=[N+]([O-])c1nn(-c2ccc3c(c2)OCCO3)n(O)c1=NCc1ccc(F)cc1 | . | . | . | . | - | . | .
CO[C@@H]1CN(C)C(=O)c2ccc(NC(=O)C3CC3)cc2OC[C@@H](C)N(C(=O)c2ccncc2)C[C@@H]1C | - | - | - | - | . | . | .
C[C@H]1CN([C@@H](C)CO)C(=O)c2cccc(NC(=O)NC3CCCCC3)c2O[C@H]1CN(C)Cc1ccc(Cl)c(Cl)c1 | . | - | - | - | . | . | .
COc1ccc(NC(=O)O[C@@H](c2ccc(OC)c(O)c2)[C@H](CCO)OC)cc1 | - | - | - | - | . | . | .
COCC(=O)N1CC2(C1)[C@H](c1ccc(-c3ccc(F)cc3)cc1)[C@H](CO)N2C(C)=O | . | . | - | - | . | . | .
CCCCCn1c(=NC(=O)c2ccco2)c(C(=O)OCC)cc2c(=O)n3ccccc3nc21 | - | - | - | - | 8.0! | - | 9.0
CCCCn1c(/C=N/Nc2nc3ccccc3[nH]2)nc2ccccc21 | - | . | . | . | 12.3 | - | -
O=C(c1ccccn1)N1CC(=O)N2[C@H](CO)[C@H](c3ccc(C#Cc4ccccc4)cc3)[C@H]2C1 | . | . | - | - | . | . | .
C[C@@]12C(=O)N(CCc3c[nH]c4ccccc34)CC(=O)N1[C@H]1c3ccccc3OC[C@@H]1[C@@H]2c1ccccc1 | - | 82 | - | - | 7.7 | - | 8.5
Cc1ccc(S(=O)(=O)N2CCOCC2)cc1NC(=O)CN1CCN(c2ccc(O)cc2)CC1 | - | - | - | - | - | . | .
CC(/C=N/n1cnnc1)=C\c1ccccc1 | - | - | . | . | - | . | .
CN(C)c1ccc(C(=O)/C=C/c2cccnc2)cc1 | - | - | - | - | 8.8 | 119.1 | 37.4
COc1cccc(OCCNc2cc(N3CCOCC3)ccc2[N+](=O)[O-])c1 | - | - | . | . | 10.0 | 67.5 | 30.7
C[C@@H]1CN([C@H](C)CO)C(=O)c2cc(-c3ccccc3F)cnc2O[C@@H]1CN(C)Cc1cccc(F)c1 | - | - | - | - | . | . | .
CC(=O)Nc1cccc(NC(=O)CSc2ncc(C(=O)Nc3ccccc3)c(=O)n2C)c1 | - | . | - | - | 9.7 | - | 14.5
Cc1cnc(C=NNC(N)=S)c2cccc(N)c12 | - | - | - | - | - | . | .

Screening data as filed in PubChem.
